Data on 7 compounds can be found in PubChem BioAssay (NCI).

Some test systems named below: DU-145 prostate; K-562 leukemia; MALME-3M melanoma; MDA-MB-231 breast; RXF 393 renal; SF-268 CNS; SF-295 CNS; SF-539 CNS; UACC-257 melanoma; M14 melanoma; HCT-15 colon; HT29 colon; SNB-75 CNS; SNB-19 CNS; U251 CNS; PC-3 prostate; SK-MEL-5 melanoma; UACC-62 melanoma; LOX IMVI melanoma; SK-MEL-28 melanoma.
Holding throughout (test): NCI-60 one-dose screen, 48 h (100 = growth as untreated, 0 = no growth, -100 = all killed)
Common to all, as to conditions: 10 µM unless noted

This is part of a sample that, as a whole, favours compounds with a hit. Of some 83,000 tested, about 20% had one in any assay.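 Growth was measured after 48 h exposure to one concentration of compound in 96-well plates. Values under 10 count as active.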 A number with no mark means an inactive call. The source made the active and inactive calls.

Consider `N#Cc1c(-c2ccccc2)cc(-c2ccc(Nc3nc(Nc4ccc(Cl)cc4)nc(Nc4ccc(Cl)cc4)n3)cc2)nc1N`, for which the growth in the experiment on DU-145 prostate was 34%; in the experiment on K-562 leukemia, 32.6%; in the experiment on MALME-3M melanoma, -68.1% (active); with MDA-MB-231 breast, -31.2% (active); in the experiment on RXF 393 renal it was -44.5% (active); in the experiment with SF-268 CNS it was 51.9%. Also, the growth in the experiment with SF-295 CNS was 75.5%; in the experiment on SF-539 CNS, -53.9% (active); in the experiment on UACC-257 melanoma, -12.1% (active); with M14 melanoma it was 2% (active); in the experiment with HCT-15 colon, -38.3% (active); in the experiment with HT29 colon, 9.85% (active). For the same compound, the growth in the experiment on SNB-75 CNS was 66%; with SNB-19 CNS, 100%; with U251 CNS, -35.4% (active); in the experiment with PC-3 prostate, 20.7%; in the experiment with SK-MEL-5 melanoma, -13.8% (active); in the experiment on UACC-62 melanoma, 54.5%. Also, the growth in the experiment with LOX IMVI melanoma is -88.7% (active); in the experiment on SK-MEL-28 melanoma it was -80.9% (active).
Take `COc1ccc(-c2cc(-c3ccc(Cl)cc3)c(C#N)c(=O)n2Cc2ccc(C(=O)Nc3ccccc3N)cc2)cc1`: the growth is 101% in the experiment on DU-145 prostate; 46.2% in the experiment with K-562 leukemia; 74.1% with MALME-3M melanoma; 67.2% in the experiment with MDA-MB-231 breast; 54.5% in the experiment on RXF 393 renal; 73.4% in the experiment on SF-268 CNS. The growth in the experiment on SF-295 CNS was 61.1%; in the experiment with SF-539 CNS, 74%; in the experiment on UACC-257 melanoma, 105%; in the experiment with M14 melanoma, 81.5%; in the experiment with HCT-15 colon it was 68.2%; in the experiment on HT29 colon it was 107%. The growth in the experiment with SNB-75 CNS was 55.9%; with SNB-19 CNS it was 80.2%; with U251 CNS, 88.7%; in the experiment with PC-3 prostate it was 79.6%; with SK-MEL-5 melanoma, 80.9%; with UACC-62 melanoma it was 49.5%. For the same compound, the figures for the growth in the experiment on LOX IMVI melanoma and in the experiment on SK-MEL-28 melanoma were 69.3% and 70%, respectively.
For `O=C(CN1CCCCC1)Nc1nc(-c2cc3ccccc3oc2=O)cs1`, the growth in the experiment on DU-145 prostate is 106%; with K-562 leukemia, 90.9%; in the experiment on MALME-3M melanoma, 103%; in the experiment on MDA-MB-231 breast, 103%; with RXF 393 renal, 100%; in the experiment with SF-268 CNS, 94.1%. For the same compound, the growth was 102% with SF-295 CNS; 103% in the experiment on SF-539 CNS; 102% with UACC-257 melanoma; 107% in the experiment on M14 melanoma; 102% in the experiment on HCT-15 colon; 100% with HT29 colon. For the same compound, the growth with SNB-75 CNS is 82.4%; in the experiment with SNB-19 CNS, 100%; with U251 CNS, 97.4%; in the experiment with PC-3 prostate it was 97.8%; with SK-MEL-5 melanoma, 96%; in the experiment on UACC-62 melanoma it was 91.7%. Further, the growth was 101% in the experiment on LOX IMVI melanoma and 102% in the experiment with SK-MEL-28 melanoma.
As to `CN1CCc2nc3sc(C(N)=O)c(N)c3c(-c3cccs3)c2C1`, the growth in the experiment on DU-145 prostate was 10.2%; in the experiment on K-562 leukemia, 74.2%; with MALME-3M melanoma, 55%; in the experiment on MDA-MB-231 breast, 44.5%; in the experiment with RXF 393 renal it was -32% (active); with SF-268 CNS, 16.4%. Further, the growth was 21.7% in the experiment with SF-295 CNS; 10.9% with SF-539 CNS; 57.9% with UACC-257 melanoma; 15.5% in the experiment on M14 melanoma; 33% with HCT-15 colon; 42.6% in the experiment with HT29 colon. The growth with SNB-75 CNS was 25.2%; in the experiment on SNB-19 CNS it was 37.9%; in the experiment on U251 CNS it was 27.4%; with PC-3 prostate, 32.5%; in the experiment on SK-MEL-5 melanoma, -58.7% (active); with UACC-62 melanoma, 19.5%. Besides, the results for the growth in the experiment on LOX IMVI melanoma and with SK-MEL-28 melanoma were 7.95% (active) and 5.5% (active), respectively.
For `O=C1/C(=C/c2ccccc2O)CC/C1=C\c1ccccc1O`, the growth with DU-145 prostate is 46.1%; in the experiment with K-562 leukemia it was 7.41% (active); in the experiment on MALME-3M melanoma it was 80.4%; in the experiment with MDA-MB-231 breast, 44.3%; with RXF 393 renal, 67.5%; with SF-268 CNS, 71.3%. Further, the growth in the experiment with SF-295 CNS is 98.6%; with SF-539 CNS it was 82.3%; with UACC-257 melanoma it was 86.3%; in the experiment with M14 melanoma, 61.3%; with HCT-15 colon, 35.1%; in the experiment on HT29 colon, 99.6%. Moreover, the growth was 77.2% with SNB-75 CNS; 31.3% in the experiment on SNB-19 CNS; 69.1% with U251 CNS; 8.94% (active) with PC-3 prostate; 77.9% in the experiment on SK-MEL-5 melanoma; 36.6% in the experiment with UACC-62 melanoma. Moreover, the results for the growth in the experiment with LOX IMVI melanoma and in the experiment on SK-MEL-28 melanoma were 45.9% and 96.8%, respectively.
In the case of `COc1ccc(-c2nn(-c3cccc(Cl)c3)cc2-c2cc(-c3ccc(Br)cc3)nc(N)n2)cc1`, the growth in the experiment on DU-145 prostate is 107%; in the experiment on K-562 leukemia, 94.2%; in the experiment on MALME-3M melanoma, 102%; in the experiment with MDA-MB-231 breast it was 81.9%; in the experiment on RXF 393 renal, 111%; in the experiment with SF-268 CNS it was 101%. The growth in the experiment on SF-295 CNS is 99.1%; with SF-539 CNS, 103%; in the experiment on UACC-257 melanoma, 104%; with M14 melanoma it was 92.8%; in the experiment on HCT-15 colon, 81.4%; in the experiment with HT29 colon it was 86%. Further, the growth in the experiment with SNB-75 CNS is 96.9%; in the experiment on SNB-19 CNS it was 95.2%; in the experiment on U251 CNS, 97.5%; with PC-3 prostate, 80%; with SK-MEL-5 melanoma, 94.6%; with UACC-62 melanoma, 85%. Also, the growth with LOX IMVI melanoma is 98.7%; in the experiment with SK-MEL-28 melanoma, 103%.
Regarding `Cc1ccc2c(c1)=C/C(=C\c1cc(-c3ccccc3)oc1O)C(=O)N=2`, the growth was 104% in the experiment with DU-145 prostate; 91.7% in the experiment with K-562 leukemia; 110% in the experiment with MALME-3M melanoma; 116% in the experiment on MDA-MB-231 breast; 106% with RXF 393 renal; 91.6% in the experiment on SF-268 CNS. In addition, the growth with SF-295 CNS is 93.1%; with SF-539 CNS it was 101%; in the experiment on UACC-257 melanoma it was 109%; in the experiment with M14 melanoma, 90.6%; in the experiment on HCT-15 colon it was 97.6%; with HT29 colon it was 108%. The growth with SNB-75 CNS is 93.5%; with SNB-19 CNS, 107%; in the experiment with U251 CNS, 109%; with PC-3 prostate, 96.3%; in the experiment with SK-MEL-5 melanoma, 105%; with UACC-62 melanoma it was 101%. For the same compound, the growth is 94.4% with LOX IMVI melanoma and 104% with SK-MEL-28 melanoma.
